Shown are actives, neighbours in structure and some others; about 1.2% of the full set was active somewhere.
GSH fluor: GSH bead compound fluorescence profile; GSH beads flow cytometry, compound fluorescence 488/530 nm; stronger effect = higher value; fluorescence (KMESF) at 10 µM; 190,000 compounds, 0.25% hits; in the data active = fluorescence above about 89;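 also: glutathione beads carrying GST-tagged Bcl family fusion proteins plus one bare bead set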
Avidin bead fluor: avidin bead compound fluorescence profile. Avidin beads, compound fluorescence 488/530 nm, flow cytometry; stronger effect = higher value. fluorescence (KMESF) at 10 µM. 220,000 compounds, 0.38% hits. AID 1775; in the data active = fluorescence above about 47
RGS16-Gao: regulators of human RGS16-Galphao interaction; O15492+P09471; 220,000 compounds, 0.38% hits; binding response (% of control), % at 10 µM; bead-based flow cytometry RGS16-Galphao binding, fluorescence; actives lie on both sides; call rule not given here;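 also: Galphao activated by GDP with aluminum fluoride before binding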
Target sequence (O15492 whole entry, looked up): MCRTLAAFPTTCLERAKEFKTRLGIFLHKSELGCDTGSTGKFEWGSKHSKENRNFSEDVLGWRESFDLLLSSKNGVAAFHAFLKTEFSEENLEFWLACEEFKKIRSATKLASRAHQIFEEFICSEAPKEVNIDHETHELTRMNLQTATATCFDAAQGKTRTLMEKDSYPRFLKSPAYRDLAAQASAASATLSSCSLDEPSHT
Target sequence (P09471 whole entry, looked up): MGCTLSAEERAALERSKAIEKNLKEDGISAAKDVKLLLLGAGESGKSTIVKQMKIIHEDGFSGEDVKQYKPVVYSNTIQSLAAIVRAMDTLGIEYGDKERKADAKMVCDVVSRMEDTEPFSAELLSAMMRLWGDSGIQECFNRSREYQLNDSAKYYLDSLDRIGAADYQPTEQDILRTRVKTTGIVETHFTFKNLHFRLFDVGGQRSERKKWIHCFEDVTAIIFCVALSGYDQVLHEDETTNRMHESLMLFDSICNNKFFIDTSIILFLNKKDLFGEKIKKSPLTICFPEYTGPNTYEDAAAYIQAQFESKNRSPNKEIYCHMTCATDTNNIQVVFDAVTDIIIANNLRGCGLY
RGS7-Gao: modulates binding of RGS7 to human Galphao. P09471. Multiplexed bead flow cytometry; actives lie on both sides. binding response (% of control), % at 10 µM. 220,000 compounds, 0.35% hits. AID 1439; in the data active = binding response below about 49% or above about 150%; inconclusive = no clear call, values can overlap the other calls; inactive = in between;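 also: fluorescent Galphao held in activated GDP-AlF4 state binding bead-coupled RGS7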
Target sequence (P09471 whole entry, looked up): as above
RGS4-Gao reg: human RGS4-Galphao interaction regulation; P09471; Multiplexed bead flow cytometry, RGS4-Galphao binding; actives lie on both sides; binding response (% of control), % at 10 µM; 220,000 compounds, 0.33% hits; in the data active = binding response below about 49% or above about 150%; inactive = in between;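 also: fluorescent Galphao activated with aluminum fluoride binding bead-coupled RGS4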
RGS8-Gao reg: human RGS8-Galphao interaction regulation; P09471; multiplexed bead flow cytometry, RGS8-Galphao binding; actives lie on both sides; response (percent of control binding), % at 10 µM; 220,000 compounds, 0.34% hits; in the data active = response below about 60% or above about 140%; inactive = in between;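 also: Galphao activated as the GDP aluminium fluoride complex binding bead-coupled RGS8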
Each line names hits and unclear results; the compound was inactive in the other large screens.

CC(C)(C)OC(=O)N[C@@H](Cc1ccccc1)c1nnc(S(=O)(=O)Cc2ccccc2)o1	none
Cc1cc(C)cc(OCC(=O)NNC(=O)CCC(=O)NCc2ccccc2)c1	GSH fluor 152
O=C(O)c1cc(NCc2ccccc2C(F)(F)F)ccc1N1CCOCC1	Avidin bead fluor 52
Cn1cc(/C=C/C(=O)N2CCCC(C(=O)c3ccc(C(C)(C)C)cc3)C2)cn1 (stereo not given)	none
COCCNC(=O)C1(C)Oc2ccccc2NC1=O (stereo not given)	GSH fluor 260
O=C(CCCc1nc(-c2ccccc2)no1)N1CCOCC1	GSH fluor 248
COc1ccc2c(c1)c1ncn(CCCN3CCOCC3)c(=O)c1n2C	none
CC1CCN(S(=O)(=O)c2cccc(C(=O)NCc3cccs3)c2)CC1	none
CCCn1c(N2CCN(C)CC2)nc2c1c(=O)[nH]c(=O)n2C	none
Cc1onc(-c2ccccc2Cl)c1C(=O)OCC(=O)N1CCCc2ccccc21	GSH fluor 267
Cc1cc(C)n(-c2cc(N3CCN(C(=O)c4cccc(Br)c4)CC3)ccc2[N+](=O)[O-])n1	none
Cc1cccc(OCC(=O)N(C)CCc2ccccn2)c1	Avidin bead fluor 47
CCOc1cccc(/C(O)=C2/C(=O)C(=O)N(Cc3cccnc3)C2c2ccco2)c1 (stereo not given)	Avidin bead fluor 58
COC(=O)c1ccc(-c2ncc[nH]2)cc1	none
Cc1cc(C)n(CC(O)CN(c2ccccc2)S(=O)(=O)c2ccccc2)n1 (stereo not given)	Avidin bead fluor 67
CCOc1ccc(Cl)cc1S(=O)(=O)n1cnc2ccccc21	none
CCn1c(SCC(=O)N2CC(=O)Nc3ccccc32)nnc1-c1ccoc1C	GSH fluor 260
COC(=O)CSc1nsc(SCC(=O)OC)c1C#N	Avidin bead fluor 52
COc1ccc(CCN(C)Cc2ccc(OC)c(OCc3ccccc3)c2)cc1OC	Avidin bead fluor 50
Cc1cc(NC(=O)C2CC(=O)OC2c2ccccc2)no1 (stereo not given)	none
COCCSc1ccccc1C(=O)N1CCCC(C)C1 (stereo not given)	RGS7-Gao inconclusive
c1ccc2c3c([nH]c2c1)-c1[nH]ncc1CC3	GSH fluor 265
CC1=C(C(=O)OCc2ccccc2)C(c2ccsc2)C(C#N)=C(N)O1 (stereo not given)	none
COc1ccc(-n2nc3c(c2NC(=O)C2CCCC2)CS(=O)C3)cc1 (stereo not given)	none
CN(C)c1ccc(/C=C2\SC(=S)N(Nc3ncc(C(F)(F)F)cc3Cl)C2=O)cc1	Avidin bead fluor 56
O=C(CSc1cccc(C(F)(F)F)c1)N1CCN(S(=O)(=O)c2ccccc2)CC1	GSH fluor 265
Cc1ccc(OCCN2C(=O)c3ccccc3C2=O)cc1	none
C=CCn1c(=N)c(C#N)cc2c(=O)n3ccccc3nc21	GSH fluor 104
Cc1cc(NC(=O)CSc2nc3ccsc3c(=O)n2NC(=O)c2ccccc2)no1	RGS16-Gao 23, RGS7-Gao 25, RGS4-Gao reg 19, RGS8-Gao reg 39
Cn1c2ccccc2c2ncn(CCN3CCOCC3)c(=O)c21	GSH fluor 253
C=CCSC1=NNC(c2ccc(C(C)(C)C)cc2)=NN1	RGS7-Gao inconclusive (no result: GSH fluor)
COc1ccc2c(c1)C1NC(=S)NC(C)(O2)C1C(=O)Nc1ccccc1C (stereo not given)	none
O=C(Nc1ccc(Cl)cc1)C1=Cc2cc(Cl)ccc2OC1	Avidin bead fluor 48
CCN(CC)S(=O)(=O)C1CCS(=O)(=O)C1 (stereo not given)	GSH fluor 242
O=C(NC(=O)N1CCN(c2ccc([N+](=O)[O-])cn2)CC1)c1ccccc1F	RGS7-Gao inconclusive (no result: GSH fluor)
COc1ccc(C2OC(=O)CC2C(=O)NCc2ccc(Cl)cc2)cc1OC (stereo not given)	none
S=C1NC(c2ccccc2)N2C(=S)NC(c3ccccc3)N12 (stereo not given)	none
CCC(=O)NC(Nc1ncc(C)s1)(C(=O)OC)C(F)(F)F (stereo not given)	GSH fluor 124
COc1cc(N2CCCC2)c(OC)cc1/C=C(/C#N)c1ccc(Br)cc1	Avidin bead fluor 59
COC(=O)CSc1nnc(-c2ccccn2)n1N	RGS7-Gao inconclusive (no result: GSH fluor)
CCC1(CC)C(=O)NC(=O)NC1=NCCc1ccc(O)cc1	Avidin bead fluor 75
Cc1cccc(CN(C)CCc2ccccn2)c1	none
N#C/C(C(=O)c1ccccc1)=C1/CCCN1	Avidin bead fluor 48
CS(=O)(=O)N(CC(=O)Nc1ccc2c(c1)OCCO2)Cc1ccccc1	none
CCn1nc(C)cc1C(=O)Sc1cccc(Br)c1	RGS7-Gao inconclusive (no result: GSH fluor)
CC1=NOC(=O)/C1=C/c1ccc(N(C)C)cc1	none
Cn1ncc2c(=O)n(CC(=O)NC34CC5CC(CC(C5)C3)C4)cnc21	Avidin bead fluor 84
O=c1c2c(C(F)(F)F)cc(C(F)(F)F)nc2[nH]n1-c1ccccc1	GSH fluor 89
CCOC(=O)NC(CC(=O)O)c1ccc(OC)c(OC)c1 (stereo not given)	GSH fluor 259
COc1cccc(CNC(=O)Cc2ccc(-n3c(=O)[nH]c4ccccc4c3=O)cc2)c1	none
COc1ccc(CNC(=O)C/C(C)=N/NC(=O)COc2cccc(C)c2)cc1	none
COc1ccc(NC(=O)c2ccccn2)cc1OC	none
O=C1CCc2cc(S(=O)(=O)NC(Cc3ccccc3)C(=O)NCCC3=CCCCC3)ccc2N1 (stereo not given)	Avidin bead fluor 54
Cc1cc(C(=O)NC2CCCc3ccccc32)no1 (stereo not given)	Avidin bead fluor 47
COc1ccc(/C=N/n2c(N)c(S(=O)(=O)c3cccs3)c3nc4ccccc4nc32)cc1OC	Avidin bead fluor 47
Cc1ccc(NC(=O)c2ccc3c(c2)C(=O)N(CC2CCCO2)C3=O)cc1C (stereo not given)	none
COc1cc(NC(=S)NC(=O)c2cc(C)cc(C)c2)ccc1NC(=O)c1cccs1	GSH fluor 104
O=C(NCCc1ccccc1)C1CC(c2ccccc2O)=NO1 (stereo not given)	none
Nc1c(S(=O)(=O)c2cccs2)c2nc3ccccc3nc2n1/N=C/c1cccc(O)c1	Avidin bead fluor 57
COc1ccc(N2C(=O)C3CCCN3C2=O)cc1 (stereo not given)	Avidin bead fluor 65
O=C(NCC(c1ccco1)N1CCCCC1)c1ccc2c(c1)S(=O)(=O)c1ccccc1C2=O (stereo not given)	none
COc1ccc(NC(=O)CSc2ccc3c4c(cccc24)C(=O)c2ccccc2-3)cc1	Avidin bead fluor 49
CS(=O)(=O)NCCOc1ccc(S(=O)(=O)NCCOc2ccccc2)cc1	RGS7-Gao inconclusive

Screens as filed in PubChem BioAssay.
